Assay results published in PubChem BioAssay (NCATS).
Unmarked numbers belong to inactive results. A call without a number means that no potency is given here. Activity calls are given as the source filed them. The call rests on the fitted dose curve; in most records, active means well fitted inhibition curve with a large enough effect; inconclusive means small, poorly fitted or top-dose-only effect; inactive means flat fitted curve, though single readings scatter. Where a SMILES comes first, the peptide text is derived from it. [ ]: non-standard residue; d: D form. ξ: configuration not given here. ξPhe(βξ-Me) = CC(c1ccccc1)C(N)C(=O)O; GABA = NCCCC(=O)O

The compounds below were run on Nanoluciferase (engineered Oplophorus gracilirostris luciferase) (assay: Primary Nanoluciferase (NLuc) qHTS assay for identification of artifact compounds. (AID 1845222)). Details: NLuc-conditioned medium, Nano-Glo luminescence, 5 min; series mostly up to 54.1 µM.
Text: PI: Alexander Tropsha Ph.D.
UNC Eshelman School of Pharmacy
University of North Carolina, Chapel Hill, North Carolina
Hits from high-throughput screening (HTS) of chemical libraries are often false positives due to their interference with the assay detection technology. In response to this problem, we generated the largest publicly available library of chemical liabilities and developed a free webtool to predict HTS artifacts, both of which are described herein. More specifically, we generated, curated, and integrated HTS datasets for thiol reactivity, redox activity, and luciferase (firefly and nano) activity. Using these curated datasets, we developed and validated several Quantitative Structure-Interference Relationship (QSIR) models to predict nuisance behavior. […] These models were employed for virtual profiling of the National Center for Advancing Translational Science's (NCATS) in-house library, and 256 compounds for each assay were selected for the experimental validation of nuisance behavior. The BA for these external predictions ranged from 58 to 78% for compounds within the applicability domains of the models. […] The models developed in this study, along with aggregation models previously developed by our group (SCAM Detective) were implemented in "Liability Predictor," an online tool which may be used as part of chemical library design or for triaging HTS hits. Both the models and the curated datasets are publicly available at https://liability.mml.unc.edu/.
SEQUENCE No. (e.g., 1, 2, 3, etc.); […] (e.g., Cells, Incubation, Reagent, etc.); VALUE; DESCRIPTION.
1; Reagent; 2 uL; Nanoluciferase media.
2; Compounds and control; 16 nL; Kalypsis pin tool (Wako USA) equipped with a 1536-well pin head.
4; Reagent; 2 uL; Luciferase enzyme.
6; Detection; Luminescence, ViewLux microplate reader.
NOTES (numbers refer to Sequence numbers above)
1. Medium was collected from the culture flasks of NLuc-expressing S16 cells (80% confluent) prior to cell plating, filtered through a 0.22um filter, and frozen at -20C prior to use. Media was diluted (1:55) and 2 uL was dispensed into all wells of a 1536-well assay plate (solid-bottom white plate; Greiner Bio One, Monroe, NC).
2. A Wako Pin-tool (Wako Automation, Richmond, VA) was used to transfer 16 nL of compounds (consisting of 7-plates in qHTS format, final concentration range 18.3 nM to 114 uM) or control Cilnidipine (final concentration range 623 nM to 80 uM).
3. 15 min. incubation at room temperature protected from light.
4. 2 uL of NLuc substrate (1:100 in Nano-Glo luciferase buffer; Nano-Glo luminescence assay, Promega, Madison, WI) was dispensed for a final assay volume of 4 uL.
5. Plates were centrifuged (121xg, 15 seconds) and incubated for 5 minutes.
6. Samples were read for luminescence on a ViewLux CCD imager (PerkinElmer). Data were normalized to no-enzyme (0% activity) and no-inhibitor (DMSO; 100%) controls and the resulting percent inhibition data were fitted to a 4-parameter Hill equation using NCATS in-house software.

Row | SMILES | Potency | activity, negative = inhibition
1 | CC(C)(O)c1ccc2c(c1)C(=O)CC1[C@](C)(CO)CCC[C@]21C (stereo not given in full) | inactive | –
2 | CN1C(=O)N[C@@H](Cc2c[nH]c3c(Cl)cccc23)C1=O | inactive | –
3 | COc1cc(C(C)=O)ccc1O[C@@H]1O[C@H](CO[C@@H]2O[C@@H](C)[C@H](O)[C@@H](O)[C@H]2O)[C@@H](O)[C@H](O)[C@H]1O | inactive | –
4 | CC1(C)CCC(C)(C)c2cc([C@@H](O)C(=O)Nc3ccc(C(=O)O)cc3F)ccc21 | inactive | –
5 | CC1NC(=O)CNC(=O)C(C(C)C)NC(=O)C2CCCN2C(=O)C(C(C)C)NC(=O)C(Cc2c[nH]c3ccccc23)NC1=O (stereo not given) (cyclo(GAWVPV); configuration not given here) | inactive | –
6 | CC1CCC2C(C(=O)O)=CC3CC(C)(C)CC132 (stereo not given) | inactive | –
7 | CC1NC(=O)C(Cc2c[nH]c3ccccc23)NC1=O (stereo not given) | inactive | –
8 | C=C(C)C(=O)O[C@H]1C[C@@](C)(OC(C)=O)[C@@]2(O)CC[C@@](C)(O)[C@H](OC(C)=O)[C@@]23OC(=O)C(COC)=C13 | inactive | –
9 | C=CC1(C)C=C2C(O)CC3C(C)(C(=O)O)CCCC3(C)C2CC1 (stereo not given) | inactive | –
10 | O=C(O)CCc1cc2ccoc2cc1O[C@@H]1O[C@H](CO[C@@H]2OC[C@](O)(CO)[C@H]2O)[C@@H](O)[C@H](O)[C@H]1O | inactive | –
11 | CC(C)=CCC/C(C)=C/CC/C(C)=C/CC[C@]1(C)CCc2cc(O)cc(C)c2O1 | inactive | –
12 | O=C(O)c1ccc(CCCc2ccc(OCCc3ccc(F)cc3)cc2)o1 | inactive | –
13 | CNC(=O)Nc1ccc(OC)c(NC(=O)NC(=O)c2cc(F)c(F)cc2Cl)c1 | inactive | –
14 | CC(=O)O[C@H](C[C@@H](C)[C@H]1C(=O)[C@H](O)[C@@]2(C)[C@@H]3CCC4C(C)(C)[C@@H](O[C@@H]5OC[C@H](O)[C@H](O)[C@H]5O)CC[C@@]45C[C@@]35CC[C@]12C)[C@@H]1OC1(C)C (stereo not given in full) | inactive | –
15 | COCC(=O)N1CCc2cc(-c3csc(NC(=O)c4cc(OC)cc(OC)c4)n3)ccc21 | inactive | –
16 | CC(=O)Oc1cc2c(s1)CCN([C@H](C(=O)C1CC1)c1ccccc1F)C2 | inactive | –
17 | O=C(O[C@@H]1O[C@H](CO)[C@@H](O)[C@H](O)[C@H]1O)c1c(O)cc(O)cc1/C=C/c1ccccc1 | inactive | –
18 | C=C1CC[C@@H]2[C@](C)(CO[C@@H]3O[C@H](CO)[C@@H](O)[C@H](O)[C@H]3O)CCC[C@@]2(C)[C@@H]1CCC1=CCOC1=O | inactive | –
19 | COc1cc(/C=C/C(=O)O[C@H]2[C@H](OC(=O)/C=C/c3cc(OC)c(O)c(OC)c3)O[C@H](CO[C@@H]3O[C@H](CO)[C@@H](O)[C@H](O)[C@H]3O)[C@@H](O)[C@@H]2O)ccc1O | inactive | –
20 | CCOc1ccc(C(Nc2ccccn2)c2ccc3ccc(C)nc3c2O)cc1C (stereo not given) | inactive | –

Row | SMILES | Potency | activity, negative = inhibition
21 | CO[C@@]12CC3[C@@H]([C@@H](O)[C@@H](OC(C)=O)C4[C@](C)(COC(C)=O)CCC[C@]34C)[C@@H](C)C1=CC(=O)O2 (stereo not given in full) | inactive | –
22 | O=C(NCC(=O)N1CC[C@H](NC2CCC(O)(c3ccc(-c4ncccn4)cn3)CC2)C1)c1cccc(C(F)(F)F)c1 (stereo not given in full) | inactive | –
23 | CC(C)CC1NC(=O)C(C(C)c2ccccc2)NC(=O)C(C(C)C)NC(=O)C(C)NC(=O)CCCNC(=O)C(Cc2c[nH]c3ccccc23)NC(=O)C(C)NC1=O (stereo not drawn) (cyclo([GABA]AV[ξPhe(βξ-Me)]LAW); configuration not given here) | inactive | –
24 | COc1c2c(c(C)c3c1C(=O)OC3)OC1(C)CC(O)C3(O)C(C)(C)OC(=O)CCC3(C)C1C2 (stereo not given) | inactive | –
25 | CCCOc1ccn2c(C(C)=O)cc(-c3ccccc3S(C)(=O)=O)c2c1 | inactive | –
26 | Cc1cc(Nc2ncc(Cl)c(Nc3ccccc3S(=O)(=O)C(C)C)n2)c(OC(C)C)cc1C1CCNCC1 | inactive | –
27 | C[C@@H]1O[C@@H](O[C@H]2[C@H](OC(=O)C34CCC(C)(C)CC3C3=CCC5C6(C)CC(O)C(O[C@@H]7O[C@H](CO)[C@@H](O)[C@H](O)[C@H]7O)C(C)(C(=O)O)C6CCC5(C)C3(CO)CC4)O[C@H](C)[C@H](O)[C@@H]2O)[C@H](O)[C@H](O)[C@H]1O[C@@H]1OC[C@@H](O)[C@H](O)[C@H]1O (stereo not given in full) | – | 2.8% [at 11.6 µM]
28 | COc1cc(C2Oc3c(OC)cc(/C=C/C(=O)OC[C@H]4O[C@@H](OC(C)(C)C(=O)O)[C@H](O)[C@@H](O)[C@@H]4O)cc3C2CO)ccc1O (stereo not given in full) | inactive | –
29 | Cc1cc(O)c(C(C)C)cc1O[C@@H]1O[C@H](CO)[C@@H](O)[C@H](O)[C@H]1O | inactive | –
30 | COc1cc(C2Oc3c(O)cc(CCCO)cc3C2CO)ccc1O[C@H]1O[C@H](C)[C@@H](O)[C@H](O)[C@@H]1O (stereo not given in full) | inactive | –
31 | O=C(/C=C/c1ccc(O)cc1)OC[C@]12O[C@H]1[C@@H](O)[C@@H]1C=CO[C@@H](O[C@@H]3O[C@H](CO)[C@@H](O)[C@H](O)[C@H]3O)[C@@H]12 | inactive | –
32 | C[C@@H]1O[C@@H](O[C@H]2[C@H](O[C@H]3[C@H](O[C@H]4CC[C@@]5(C=O)C(CC[C@]6(C)C5CC=C5C7CC(C)(C)C[C@@H](O)[C@]7(C)CC[C@]56C)C4(C)C)O[C@H](C(=O)O)[C@@H](O)[C@@H]3O)OC[C@@H](O)[C@@H]2O)[C@H](O)[C@H](O)[C@H]1O (stereo not given in full) | – | 3.37% [at 11.6 µM]
33 | C[C@@H]1O[C@@H](O[C@H]2[C@H](O)[C@@H](C(=O)O)O[C@@H](O[C@H]3CC[C@@]4(C)C(CC[C@]5(C)C4CC=C4C6CC(C)(C)CC[C@]6(C(=O)O)CC[C@]45C)C3(C)C)[C@@H]2O[C@@H]2O[C@H](CO)[C@@H](O)[C@H](O)[C@H]2O)[C@H](O)[C@H](O)[C@H]1O (stereo not given in full) | – | -0.245% [at 11.6 µM]
34 | CC1=C2CC3OC3(C)CCC3OC3(C)CC2OC1=O (stereo not given) | inactive | –
35 | C=CC1(C)CC(O)C2(CCC3C(C)(C(=O)O)CCCC3(C)C2=O)C1 (stereo not given) | inactive | –
36 | C=C[C@H]1[C@H](O[C@@H]2O[C@H](CO)[C@@H](O)[C@H](O)[C@H]2O)OC=C(C(=O)OC)[C@H]1C[C@@H]1N[C@H](C(=O)O)Cc2c1[nH]c1ccccc21 | inactive | –
37 | COc1ccc([C@@H]2N[C@H](C(=O)O)Cc3c2[nH]c2ccccc32)cc1CN1CCN(c2ccccc2F)CC1 | inactive | –
38 | CC(/C=C/C1(O)C(C)CC(O)CC1(C)C)OC1OC(CO)C(O)C(O)C1O (stereo not given) | inactive | –
39 | OC[C@H]1O[C@@H](Oc2ccc3c(c2)OC[C@H]2c4cc5c(cc4O[C@@H]32)OCO5)[C@H](O)[C@@H](O)[C@@H]1O | inactive | –
40 | CC1CCC2(O1)C(C)(C)CC(O[C@@H]1O[C@H](CO[C@@H]3OC[C@](O)(CO)[C@H]3O)[C@@H](O)[C@H](O)[C@H]1O)CC2(C)O (stereo not given in full) | inactive | –
